Data on 3 molecules can be found in PubChem BioAssay (EPA / NIEHS).

Read-out in assay [1]: C-C motif chemokine 2 (Homo sapiens) (UniProt P13500)
The experiment in a line: BSK_KF3CT_MCP1: BioMAP Diversity Plus: KF3CT Assay for Monocyte Chemoattractant Protein 1 (MCP1/CCL2) Biomarker Activity (AID 2283073). The conditions noted are these: primary human keratinocytes with fibroblasts; actives raise or lower the signal. Summed up:
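Human keratinocyte–foreskin fibroblast co-culture; MCP-1 measured by ELISA 24 h after dosing. Bidirectional fit vs DMSO; cytotoxicity tracked by SRB total protein in parallel cultures.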

Read-out in assay [2]: Matrix Metallopeptidase 9 (MMP9), MMP9 (gene 4318)
The experiment in a line: BSK_KF3CT_MMP9: BioMAP Diversity Plus: KF3CT Assay for Matrix Metallopeptidase 9 (MMP9) Biomarker Activity (AID 2283074).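 On AC50: MMP9 protein level quantified by ELISA in the co-culture.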 The conditions noted are these: primary human keratinocytes with fibroblasts; actives raise or lower the signal. In a few lines:
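Human keratinocyte/foreskin fibroblast co-culture; compound added; 24 h; MMP-9 by ELISA; bidirectional fit vs DMSO baseline.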

Read-out in assay [3]: urokinase plasminogen activator (uPA), PLAU (gene 5328)
The experiment in a line: BSK_KF3CT_uPA: BioMAP Diversity Plus: KF3CT Assay for urokinase plasminogen activator (uPA) Biomarker Activity (AID 2283075). The following applies: primary human keratinocytes with fibroblasts; actives raise or lower the signal. Summed up:
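ELISA readout of uPA, analyzed for signal gain or loss relative to DMSO, from a human primary keratinocyte–foreskin fibroblast co-culture measured 24 h after chemical treatment.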

Read-out in assay [4]: CD40, CD40 (gene 958)
Kind of assay: BSK_LPS_CD40: BioMAP Diversity Plus: LPS Assay for CD40 Biomarker Activity (AID 2283076). The conditions noted are these: primary human HUVEC with PBMC; actives raise or lower the signal. Summed up: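 HUVEC plus PBMC co-culture stimulated with LPS; CD40 quantified by ELISA 24 h after compound dosing. Fitting was bidirectional relative to DMSO. SRB staining of parallel cultures flagged overt cytotoxicity.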

Read-out in assay [5]: E-selectin (Homo sapiens) (UniProt P16581)
The experiment in a line: BSK_LPS_Eselectin: BioMAP Diversity Plus: LPS Assay for Eselectin Biomarker Activity (AID 2283077). The following applies: primary human HUVEC with PBMC; actives raise or lower the signal. In a few lines:
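Human umbilical vein endothelial cells co-cultured with PBMC under LPS stimulation; cell-surface E-selectin measured by ELISA 24 h after dosing. Change in either direction versus DMSO, with SRB total-protein staining in parallel cultures for cytotoxicity.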

Read-out in assay [6]: Interleukin-8 (IL8), CXCL8 (gene 3576)
Kind of assay: BSK_LPS_IL8: BioMAP Diversity Plus: LPS Assay for Interleukin-8 (IL8) Biomarker Activity (AID 2283078). The following applies: primary human HUVEC with PBMC; actives raise or lower the signal. Summed up:
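Human umbilical vein endothelial cells co-cultured with PBMC, LPS-stimulated, exposed to compound for 24 h. IL-8 quantified by ELISA; fitted in both directions against DMSO, with SRB total-protein staining of parallel cultures for cytotoxicity.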

The nature of assay [7]: BSK_LPS_SRB: Viability Assessment in the BioMAP Diversity Plus: LPS Assay (AID 2283079).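 Further: total protein by sulforhodamine B absorbance as a cytotoxicity measure; measured one day after compound addition; fitted in both directions against DMSO so loss or gain of signal counts.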 The following applies: primary human HUVEC with PBMC. In a few lines: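 Co-culture of human umbilical vein endothelial cells and PBMC, read 24 h after dosing. Total protein by 0.1% SRB staining after 10% TCA fixation, absorbance at 560 nm; bidirectional fit against DMSO.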
Read-out in assay [8]: Interleukin-1 alpha (IL1a), IL1A (gene 3552)
The experiment in a line: BSK_LPS_IL1a: BioMAP Diversity Plus: LPS Assay for Interleukin-1 alpha (IL1a) Biomarker Activity (AID 2283080). The following applies: primary human HUVEC with PBMC; actives raise or lower the signal. In a few lines: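 Human umbilical vein endothelial cells co-cultured with PBMC and stimulated with LPS; IL-1a measured by ELISA 24 h after dosing. Bidirectional fitting against DMSO; cytotoxicity checked by SRB staining in parallel cultures.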

Read-out in assay [9]: Monocyte Chemoattractant Protein-1 (MCP1), CCL2 (gene 6347)
The experiment in a line: BSK_LPS_MCP1: BioMAP Diversity Plus: LPS Assay for Monocyte Chemoattractant Protein-1 (MCP1) Biomarker Activity (AID 2283081).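 On AC50: secreted MCP-1 protein quantified by ELISA in culture supernatant.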 The following applies: primary human HUVEC with PBMC; actives raise or lower the signal. In a few lines: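 Human umbilical vein endothelial cells co-cultured with PBMC, LPS-stimulated; secreted MCP-1 measured by ELISA 24 h after compound addition. Bidirectional curve fitting against DMSO baseline; SRB total-protein staining in parallel cultures for cytotoxicity.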

Assay [10] can be described thus: BSK_LPS_PGE2: BioMAP Diversity Plus: LPS Assay for Prostaglandin E2 (PGE2) Biomarker Activity (AID 2283082).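 On AC50: secreted prostaglandin E2 measured by ELISA in LPS-stimulated co-culture.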 The following applies: primary human HUVEC with PBMC; actives raise or lower the signal. Summed up:
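Endpoint derived from bidirectional curve fitting versus DMSO of ELISA-measured PGE2 in LPS-stimulated human primary vascular co-culture (HUVEC with PBMC) harvested at 24 h.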

Read-out in assay [11]: Macrophage colony-stimulating factor (MCSF), CSF1 (gene 1435)
Kind of assay: BSK_LPS_MCSF: BioMAP Diversity Plus: LPS Assay for Macrophage colony-stimulating factor (MCSF) Biomarker Activity (AID 2283083). The conditions noted are these: primary human HUVEC with PBMC; actives raise or lower the signal. In a few lines: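 HUVEC–PBMC co-culture, M-CSF measured by ELISA 24 h after chemical dosing. Fitted in both directions relative to DMSO as negative control; overt cytotoxicity assessed by SRB total-protein staining in parallel cultures.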

Read-out in assay [12]: Tissue Factor, F3 (gene 2152)
The experiment in a line: BSK_LPS_TissueFactor: BioMAP Diversity Plus: LPS Assay for Tissue Factor Biomarker Activity (AID 2283084). The following applies: primary human HUVEC with PBMC; actives raise or lower the signal. In a few lines:
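Human umbilical vein endothelial cells co-cultured with PBMC were dosed with compound. Cell-surface CD142 was measured by ELISA 24 h later. Activity was fitted bidirectionally against DMSO, with SRB total-protein staining in parallel cultures for cytotoxicity.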

Read-out in assay [13]: Tumor necrosis factor (Homo sapiens) (UniProt P01375)
Kind of assay: BSK_LPS_TNFa: BioMAP Diversity Plus: LPS Assay for Tumour Necrosis Factor alpha (TNFa) Biomarker Activity (AID 2283085). The following applies: primary human HUVEC with PBMC; actives raise or lower the signal. In a few lines:
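Primary human vascular co-culture of HUVEC and PBMC; TNFa ELISA 24 h after treatment, analysed as increase or decrease relative to DMSO control.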

Read-out in assay [14]: Vascular cell adhesion molecule 1 (VCAM1), VCAM1 (gene 7412)
Kind of assay: BSK_LPS_VCAM1: BioMAP Diversity Plus: LPS Assay for Vascular cell adhesion molecule 1 (VCAM1) Biomarker Activity (AID 2283086). The following applies: primary human HUVEC with PBMC; actives raise or lower the signal. Summed up: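 Primary human vascular co-culture (umbilical vein endothelium plus PBMC) stimulated with LPS received chemical; 24 h later VCAM-1 was read by ELISA. Overt cytotoxicity was assessed by sulforhodamine B staining of parallel cultures at the same time point.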

Read-out in the next assay: CD38, CD38 (gene 952)
Kind of assay: BSK_SAg_CD38: BioMAP Diversity Plus: SAg Assay for CD38 Biomarker Activity (AID 2283087). The following applies: primary human HUVEC with PBMC; actives raise or lower the signal. Summed up: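 Fluorescence ELISA of cell-surface CD38 served as the read-out, with either increase or decrease fitted against DMSO controls. Cells were a human umbilical vein endothelium plus PBMC co-culture under SEB/TSST-1 stimulation, measured 24 h after dosing.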

Read-out in assay [15]: CD40, CD40 (gene 958)
The experiment in a line: BSK_SAg_CD40: BioMAP Diversity Plus: SAg Assay for CD40 Biomarker Activity (AID 2283088). The following applies: primary human HUVEC with PBMC; actives raise or lower the signal. Summed up:
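HUVEC plus PBMC co-culture, superantigen-activated, with CD40 read by ELISA 24 h after dosing. Curves fitted in both directions against DMSO. Overt cytotoxicity checked by parallel SRB total-protein staining.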

Read-out in another assay: CD69, CD69 (gene 969)
The experiment in a line: BSK_SAg_CD69: BioMAP Diversity Plus: SAg Assay for CD69 Biomarker Activity (AID 2283089).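 On AC50: cell surface CD69 protein quantified by ELISA with fluorescence detection.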 The following applies: primary human HUVEC with PBMC; actives raise or lower the signal. Summed up: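 Endothelial/PBMC co-culture; chemical added; 24 h incubation; CD69 ELISA with fluorescence detection; bidirectional fit vs DMSO.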

Read-out in assay [16]: Monocyte Chemoattractant Protein-1 (MCP1), CCL2 (gene 6347)
Kind of assay: BSK_SAg_MCP1: BioMAP Diversity Plus: SAg Assay for Monocyte Chemoattractant Protein-1 (MCP1) Biomarker Activity (AID 2283090). The conditions noted are these: primary human HUVEC with PBMC; actives raise or lower the signal. In a few lines: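 MCP-1 levels in the endothelial–PBMC SAg co-culture were quantified by ELISA at 24 h post-dosing; both increases and decreases versus DMSO scored. Cytotoxicity monitored by SRB total protein in parallel cultures.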

Read-out in assay [17]: Monokine induced gamma interferon (MIG), CXCL9 (gene 4283)
The experiment in a line: BSK_SAg_MIG: BioMAP Diversity Plus: SAg Assay for Monokine induced gamma interferon (MIG) Biomarker Activity (AID 2283092). The following applies: primary human HUVEC with PBMC; actives raise or lower the signal. In a few lines:
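Measures CXCL9 protein by ELISA in a human vascular primary-cell co-culture (umbilical vein endothelium with PBMC) 24 h after chemical addition. Activity is scored up or down from the DMSO control.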

SMILES strings stand for the structures. Activity calls are given as the source filed them. How the source made its calls: active means hit-call score of the fitted dose curve at least 0.9, where 1 is the maximum; inactive means score below 0.9.

Sequence of Tumor necrosis factor (Homo sapiens) (P01375 whole entry, looked up): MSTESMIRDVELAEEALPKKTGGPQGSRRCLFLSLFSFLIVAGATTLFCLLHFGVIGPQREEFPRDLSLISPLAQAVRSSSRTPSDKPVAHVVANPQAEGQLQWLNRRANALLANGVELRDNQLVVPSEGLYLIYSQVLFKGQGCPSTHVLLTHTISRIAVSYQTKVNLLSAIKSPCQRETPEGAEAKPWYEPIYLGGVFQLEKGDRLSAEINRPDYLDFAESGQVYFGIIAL
Sequence of E-selectin (Homo sapiens) (P16581 whole entry, looked up): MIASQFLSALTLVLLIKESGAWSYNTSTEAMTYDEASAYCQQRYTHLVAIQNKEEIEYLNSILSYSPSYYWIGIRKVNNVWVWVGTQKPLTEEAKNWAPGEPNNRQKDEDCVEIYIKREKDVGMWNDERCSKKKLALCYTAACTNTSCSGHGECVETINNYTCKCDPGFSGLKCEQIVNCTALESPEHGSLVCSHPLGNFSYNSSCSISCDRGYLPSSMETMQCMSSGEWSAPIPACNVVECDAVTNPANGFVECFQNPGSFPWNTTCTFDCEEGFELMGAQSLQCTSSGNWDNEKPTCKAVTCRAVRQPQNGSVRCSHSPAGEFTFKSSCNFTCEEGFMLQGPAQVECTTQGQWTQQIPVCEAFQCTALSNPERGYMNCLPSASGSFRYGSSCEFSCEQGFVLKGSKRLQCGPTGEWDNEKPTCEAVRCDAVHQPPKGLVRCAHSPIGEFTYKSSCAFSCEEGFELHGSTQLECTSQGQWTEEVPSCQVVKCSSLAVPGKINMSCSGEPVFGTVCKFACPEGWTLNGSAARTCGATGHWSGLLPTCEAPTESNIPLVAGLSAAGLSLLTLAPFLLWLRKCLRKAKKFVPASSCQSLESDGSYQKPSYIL

For the molecule `CCOP(=S)(OCC)Oc1nc(Cl)c(Cl)cc1Cl`, the result in [1], in [2], in assay [3], in assay [5], in assay [6] and in assay [7] was inactive. The result in assay [8], in assay [9], in [10], in assay [12], in assay [13] and in assay [17] was inactive. Moreover, the AC50 (usually the concentration giving half of the maximal activity seen) in the assay with CD40, CD40 (gene 958) [4] is 20000 nM (active); in assay [11], 20000 nM (active); in assay [14] it was 29200 nM (active); with CD38, CD38 (gene 952) it was 32300 nM (active); with CD40, CD40 (gene 958) [15] it was 33100 nM (active); with CD69, CD69 (gene 969), 20000 nM (active). For the same molecule, in assay [16], the half-maximal activity concentration (AC50) was 30100 nM (active).
Take `CC(=O)[O][Hg][c]1ccccc1`: the AC50 in assay [2] is 189 nM (active); in [3], 625 nM (active); with CD40, CD40 (gene 958) [4], 1620 nM (active); in assay [5], 3350 nM (active); in assay [6] it was 6470 nM (active); in assay [7] it was 1090 nM (active). In addition, the AC50 in [8] is 1250 nM (active); in assay [9] it was 1700 nM (active); in assay [10], 149 nM (active); in assay [11] it was 989 nM (active); in assay [12] it was 1990 nM (active); in assay [13], 1620 nM (active). For the same molecule, the AC50 in [14] was 2400 nM (active); with CD38, CD38 (gene 952), 560 nM (active); with CD40, CD40 (gene 958) [15], 1460 nM (active); with CD69, CD69 (gene 969) it was 1390 nM (active); in [16] it was 1040 nM (active); in assay [17] it was 1780 nM (active).
Consider `CC1(C)Cc2cccc(O)c2O1`, for which the outcome is “inactive” in assay [1]; “inactive” in assay [2]; “inactive” in assay [3]; “inactive” with CD40, CD40 (gene 958) [4]; “inactive” in assay [5]; “inactive” in [6]. The result in [7], in assay [8], in assay [9], in assay [11], in [12] and in assay [13] was inactive. Also, the outcome in assay [14] is “inactive”; with CD38, CD38 (gene 952) it was “inactive”; with CD40, CD40 (gene 958) [15], “inactive”; with CD69, CD69 (gene 969), “inactive”; in assay [16], “inactive”; in assay [17], “inactive”. For the same molecule, the AC50 in assay [10] is 4310 nM (active).
